Bioassay records from PubChem.
E coli growth-1: E. coli growth inhibition; OD600 absorbance (test concentration not listed); Escherichia coli growth, OD600, 23 h; stronger effect = lower value; actives 0.21% (n = 330,000);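 active means OD600 absorbance below the run mean of sample wells minus 3.6 SD, in any replicate, cut at about 0.56 in these data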
phage Ecoli inh: E. coli growth loss with phage present; actives 0.26% (n = 360,000); growth absorbance; inhibition, % at 11.9 µM; AID 651602; in the data active means inhibition above about 11%
Tat export inh: E. coli Tat transport inhibition; AID 488895; E. coli MC4100 TorA-mCherry Tat export, fluorescence; inhibition, % at 10 µM; actives 0.036% (n = 340,000);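 active means mean replicate inhibition at least 50% and at least half of replicates individually reaching 50%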;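 further: exported cargo escapes ClpAP degradation while cytoplasmic cargo is degraded and loses fluorescence; 0% = median of neutral control wells and 100% = median of NaSCN control wells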
E coli growth-2: bacterial growth inhibition, counter-screen for AddAB inhibitors | E. coli V3065 growth, OD600 absorbance, 18 h | actives 0.27% (n = 330,000) | AID 449728 | inhibition, % at 11.9 µM;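 active means inhibition above the campaign's mean inhibition across all tested compounds plus 3 SD, cut at about 9.9% in these data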;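 further: uninfected addAB+ strain grown without phage in ampicillin broth; 0% = DMSO wells and 100% = ciprofloxacin 0.95 µg/ml wells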
AddAB inh: less growth of phage-infected E. coli with AddAB. E. coli expressing H. pylori AddAB, absorbance growth. inhibition, % at 11.9 µM. actives 0.29% (n = 330,000); in the data active means inhibition above about 12%;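 further: 0% = vehicle wells of infected cells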
AddAB conf: confirmation screen: growth loss of phage-infected E. coli expressing H. pylori AddAB. inhibition, % at 11.9 µM. actives 64% (n = 880). shares compounds with AddAB inh. AID 488942. E. coli V3065 expressing H. pylori AddAB, T4 phage, OD; T4 phage with gene 2 nonsense mutations;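 active means mean inhibition above a set limit taken from the earlier primary screen, cut at about 13% in these data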;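 further: higher means less bacterial growth since AddAB block lets phage replicate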
RecBCD counter: AddAB counter-screen: growth loss of RecBCD+ E. coli infected with mutant T4 phage; actives 73% (n = 880); shares compounds with AddAB inh; E. coli V66 + mutant T4 phage, OD growth; inhibition, % at 11.9 µM; AID 488955;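 active means mean inhibition above the mean of solvent-only control wells plus 3 SD, cut at about 4% in these data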;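 further: optical density read after an 18 h incubation at 37 °C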
bact viab count: counter-screen: bacterial growth inhibition; shares compounds with AddAB inh; bacterial viability, absorbance (AddAB counterscreen); inhibition, % at 11.9 µM; actives 35% (n = 880); AID 488956; in the data active means inhibition above about 25%
Starred values were filed as active, the others as inactive; i = inactive; nt = no result given. Compounds with a hit are over-represented: about 0.51% of the library has one in this group of screens.

SMILES | E coli growth-1 | phage Ecoli inh | Tat export inh | E coli growth-2 | AddAB inh | AddAB conf | RecBCD counter | bact viab count
C=Cc1ccc(COC(=O)c2cn(CC)c3nc(C)ccc3c2=O)cc1 | 0.648 | 1.0 | 1.6 | -1.0 | 1.8 | nt | nt | nt
O=C(O)c1nnn(-c2cc(C(F)(F)F)cc(C(F)(F)F)c2)c1-c1ccccc1 | 0.706 | 1.0 | -4.8 | 2.3 | 18.6* | -0.7 | 0.3 | -1.9
O=C(Nc1ccccn1)c1ccc([N+](=O)[O-])o1 | 0.53 | nt | -10.6 | 72.5* | 98.2* | 56.8* | 17.4* | 62.3*
CCC1=NN2C(=N)C(=Cc3cccn3-c3ccc(Cl)cc3)C(=O)N=C2S1 | 0.694 | nt | nt | nt | nt | nt | nt | nt
Oc1ccc(F)c2cccnc12 | 0.683 | 2.8 | -1.0 | 0.7 | 1.4 | nt | nt | nt
O=C(OC1C(Oc2ccccc2COC(=O)C2(O)C=CCCC2=O)OC(CO)C(O)C1O)c1ccccc1 (stereo not given) | 0.708 | nt | nt | nt | nt | nt | nt | nt
O=[N+]([O-])c1ccc(/C=N\NS(=O)(=O)c2ccc(F)cc2)o1 | nt | 10.7 | -9.2 | 20.1* | 92.7* | 98.9* | 8.0* | 53.9*
O=[N+]([O-])c1cc(O)c2ncccc2c1 | 0.134* | 4.0 | nt | 15.6* | 14.3* | 33.6* | 8.9* | 4.5
Cn1cc(S(=O)(=O)N2CCOCC2)cc1C(=O)NCCc1ccccc1 | 0.717 | nt | -0.5 | 98.8* | 98.6* | -3.2 | -0.7 | -1.9
Cc1cc(C)c2c(NC(=O)CCl)nn(C)c2n1 | 0.713 | -0.2 | -0.3 | 65.2* | 93.4* | 1.7 | 0.1 | -0.1
CCn1cc(C(=O)OCC(=O)c2cc(C)n(-c3cccc(C(F)(F)F)c3)c2C)c(=O)c2ccc(C)nc21 | 0.719 | 5.9 | 16.0 | -2.0 | 2.0 | nt | nt | nt
C=CCOC(=O)C(=O)C=Cc1c(C)n(C)n(-c2ccccc2)c1=O | 0.659 | nt | nt | nt | nt | nt | nt | nt
CN1CCC(=O)N(C(CN=[N+]=[N-])Cc2ccccc2)CC1 (stereo not given) | 0.688 | nt | nt | nt | nt | nt | nt | nt
CCCn1c(NC(=O)c2ccc([N+](=O)[O-])o2)nc2ccccc21 | 0.632 | 10.5 | -5.2 | 8.1 | 15.0* | 58.5* | 4.7* | 15.2
CCCCC1CNC(=S)N1CCCC (stereo not given) | 0.688 | nt | nt | nt | nt | nt | nt | nt
Nc1nc(=S)c2ncn(C3CCCCC3)c2[nH]1 | 0.683 | 1.6 | -7.7 | nt | nt | nt | nt | nt
COc1ccc(C(NC(=O)C(C)C)c2ccc3cccnc3c2O)cc1 (stereo not given) | 0.586 | 24.6* | 26.7 | 26.0* | 25.9* | 25.8* | 24.0* | 18.5
O=C(Nc1ccncc1)Nc1cccc(C(F)(F)F)c1 | 0.528 | 7.5 | -0.5 | 1.2 | -0.2 | nt | nt | nt
COc1ccc(S(=O)(=O)N2CCOC2CNC(=O)C(=O)NCCc2ccccc2)cc1C (stereo not given) | 0.805 | 3.7 | -12.2 | 15.3* | 42.8* | -0.4 | -1.0 | -2.2
O=[N+]([O-])c1ccc(SNc2ccccc2)c([N+](=O)[O-])c1 | nt | 3.0 | 3.3 | nt | nt | nt | nt | nt
Cc1noc(NS(=O)(=O)c2ccc(N/C=C/C(=O)c3cccnc3)cc2)c1C | 0.662 | 2.3 | -0.8 | 8.0 | 13.2* | -0.3 | 2.9 | 1.4
CCC(C)[C@H](NC(=O)N1CCCCCC1)C(=O)O (stereo not given in full) | 0.713 | -3.2 | -1.6 | 2.8 | 1.6 | nt | nt | nt
COc1ccc(C(=O)N2CC3(CC(c4ccc(Cl)cc4)=NO3)CC2C(=O)NCC(N)=O)cc1 (stereo not given) | 0.628 | nt | nt | nt | nt | nt | nt | nt
CCCCN1C(=N)N([C@@H](CN2CCC[C@H]2CN2C(N)=NC[C@@H]2Cc2ccccc2)C(C)C)C[C@H]1Cc1ccccc1 | nt | 1.6 | 4.8 | 0.7 | 0.9 | nt | nt | nt
CCOCCn1c(CN(C)Cc2ccccc2)nc2c1c(=O)n(C)c(=O)n2C | 0.743 | 3.9 | -14.1 | 100.1* | 100.0* | -5.0 | -0.9 | -3.7
SMILES | E coli growth-1 | phage Ecoli inh | Tat export inh | E coli growth-2 | AddAB inh | AddAB conf | RecBCD counter | bact viab count
CCCCCCOC(=O)C[N+](C)(C)CCOC1CC2CCC1(C)C2(C)C (stereo not given) | 0.678 | 0.8 | 0.0 | 4.1 | 0.8 | nt | nt | nt
Cc1cc(SCC(=O)N/N=C/c2ccc(O)c(O)c2O)c(C)cc1Br | nt | 16.7* | 3.0 | 17.8* | 16.1* | 11.5 | 10.3* | 0.7
O=C(CSc1ncccn1)NC(=O)Nc1ccc2c(c1)OCCO2 | 0.558 | 7.2 | -4.1 | 8.7 | 12.4* | 8.2 | 6.4* | 5.2
C=CCn1c(O)c(N=Nc2ccccc2O)c2ccccc21 | 0.619 | 7.2 | 2.1 | 11.2* | 17.9* | 81.4* | 4.6* | 19.1
Cc1cc(C(=O)Nc2cccc3c2OC(CN(C)S(=O)(=O)c2ccccc2)C(C)CN(C(C)CO)C3=O)n(C)n1 (stereo not given) | 0.699 | nt | nt | nt | nt | nt | nt | nt
CCOC(=O)C=Cc1ccccc1S(=O)(=O)NC(C)(C)C | 0.692 | nt | nt | nt | nt | nt | nt | nt
COC(=O)c1cc(NC(=O)c2cccc(C(F)(F)F)c2)c(=O)oc1CC=NOCc1cccc(Cl)c1Cl | 0.745 | nt | nt | nt | nt | nt | nt | nt
CCOC(=O)N/N=C(/C)c1ccc([N+](=O)[O-])o1 | nt | 7.7 | -13.7 | 29.5* | 31.8* | 100.8* | 12.5* | 39.3*
CCCC(=O)NC(Nc1ccc(S(=O)(=O)Nc2cc(C)on2)cc1)(C(F)(F)F)C(F)(F)F | 0.725 | 3.2 | -2.9 | 8.1 | 15.5* | -1.4 | 2.0 | 1.2
CCOc1ccc(NC(=O)CCNC(=O)c2ccco2)cc1 | 0.6 | 10.1 | -18.3 | 8.3 | 13.5* | 11.6 | 4.7* | 6.1
Cc1nc2ccc(Cc3ccc4nc(C)[nH]c4c3)cc2[nH]1 | 0.683 | 8.1 | 2.2 | 8.6 | 15.9* | 7.6 | 5.8* | 4.7
CN(C)CC(=O)c1c(N)n(Cc2ccccc2)c(=O)n(C)c1=O | 0.537* | -1.8 | -2.2 | -0.4 | 5.1 | nt | nt | nt
CC(NC(=O)c1coc(=O)c(Br)c1)c1ccccc1 (stereo not given) | 0.717 | nt | nt | nt | nt | nt | nt | nt
Cc1cc(C)c(S(=O)(=O)N2CCOC2CNC(=O)C(=O)NCc2cccnc2)c(C)c1 (stereo not given) | 0.724 | 0.6 | 3.0 | 33.6* | 54.5* | -1.1 | 0.6 | -1.5
CC1OC2(C)OC(=N)C1(C#N)C(C#N)(C#N)C2c1ccccc1 (stereo not given) | 0.68 | 1.2 | -8.3 | 23.3* | 36.9* | 2.3 | 0.1 | 1.0
O=C(N/N=C/c1c(O)n(-c2ccccc2Cl)c(=O)c2ccccc12)c1cccnc1 | 0.635 | 4.9 | 6.8 | nt | nt | nt | nt | nt
COC1C(OC(N)=O)C(O)C(Oc2ccc3c(O)c(NC(=O)c4ccc(O)c(CC=C(C)C)c4)c(=O)oc3c2C)OC1(C)C (stereo not given) | 0.382* | nt | nt | nt | nt | nt | nt | nt
COC(=O)C(N)Cc1ccc(O)c(O)c1 (stereo not given) | 0.681 | -1.0 | 7.4 | 0.8 | 1.2 | nt | nt | nt
Cc1ccc(NC(=O)CCNC(=O)c2ccco2)cc1 | 0.686 | 1.3 | -16.1 | 5.3 | 14.6* | 6.3 | 3.6 | 7.6
O=S(=O)(NN=C1CCCc2ccccc21)c1ccc(Br)cc1 | 0.733 | nt | nt | nt | nt | nt | nt | nt
CC(C)CCN(C)C1CCN(C(=O)Nc2c(F)cccc2F)CC1 | 0.722 | 3.7 | -0.7 | 4.8 | 27.6* | -3.4 | 1.1 | -1.3
COc1ccc(S(=O)(=O)N/N=C\c2ccc([N+](=O)[O-])o2)c(OC)c1 | nt | 9.6 | -21.1 | 23.8* | 30.3* | 100.2* | 8.3* | 39.7*
CN(CC(=O)Nc1ccc(F)cc1)C(=O)CSc1nc2ncc(Cl)cc2[nH]1 | 0.697 | 2.9 | -2.6 | -2.2 | -0.1 | nt | nt | nt
Cc1nnc(NCc2cccc(Cl)c2)c2ccccc12 | 0.628 | 1.2 | 1.3 | 1.4 | 2.9 | nt | nt | nt
